# An excerpt weighted towards active compounds, which were near 2.4% of everything screened.
# PfM18AAP inh-1 = blocks P. falciparum M18 aspartyl aminopeptidase; recombinant PfM18AAP, H-Glu-NHMec fluorogenic cleavage; inhibition, % at 7.35 µM; actives 1.2% (n = 290,000);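 active means inhibition above the campaign mean inhibition over all tested compounds plus 3 SD, cut at about 28% in these data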
# PABP polyA inh = PABP-poly(A) binding inhibition; actives 1% (n = 290,000); P11940; PABP-poly(A) RNA binding, fluorescence polarization; inhibition, % at 35 µM;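 further: calls also rest on retests at 20 µM and on dose response follow-up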
# PABP1 MLLE inh = inhibitors of microRNA-mediated deadenylation, human PABP1 MLLE binding; GST-MLLE / FITC-PAM2 fluorescence polarization; inhibition, % at 20 µM; actives 0.36% (n = 360,000); in the data active means inhibition above about 35%, passing the limit was not always enough
# eIF4E-4G inh = blocks eIF4E binding to eIF4G; TR-FRET eIF4E-eIF4GI(517-606) binding, 2 h; inhibition, % at 21.7 µM; actives 0.37% (n = 220,000); AID 782;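 active means inhibition above about 30%, limit read from the data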
# Target sequence (P63073 whole entry, looked up): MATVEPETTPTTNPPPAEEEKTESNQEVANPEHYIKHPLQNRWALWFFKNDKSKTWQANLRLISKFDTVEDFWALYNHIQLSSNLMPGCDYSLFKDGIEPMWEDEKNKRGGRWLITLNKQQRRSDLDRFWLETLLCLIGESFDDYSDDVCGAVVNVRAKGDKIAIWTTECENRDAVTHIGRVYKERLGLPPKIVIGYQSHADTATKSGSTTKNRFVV
# Target sequence (Q04637 whole entry, looked up): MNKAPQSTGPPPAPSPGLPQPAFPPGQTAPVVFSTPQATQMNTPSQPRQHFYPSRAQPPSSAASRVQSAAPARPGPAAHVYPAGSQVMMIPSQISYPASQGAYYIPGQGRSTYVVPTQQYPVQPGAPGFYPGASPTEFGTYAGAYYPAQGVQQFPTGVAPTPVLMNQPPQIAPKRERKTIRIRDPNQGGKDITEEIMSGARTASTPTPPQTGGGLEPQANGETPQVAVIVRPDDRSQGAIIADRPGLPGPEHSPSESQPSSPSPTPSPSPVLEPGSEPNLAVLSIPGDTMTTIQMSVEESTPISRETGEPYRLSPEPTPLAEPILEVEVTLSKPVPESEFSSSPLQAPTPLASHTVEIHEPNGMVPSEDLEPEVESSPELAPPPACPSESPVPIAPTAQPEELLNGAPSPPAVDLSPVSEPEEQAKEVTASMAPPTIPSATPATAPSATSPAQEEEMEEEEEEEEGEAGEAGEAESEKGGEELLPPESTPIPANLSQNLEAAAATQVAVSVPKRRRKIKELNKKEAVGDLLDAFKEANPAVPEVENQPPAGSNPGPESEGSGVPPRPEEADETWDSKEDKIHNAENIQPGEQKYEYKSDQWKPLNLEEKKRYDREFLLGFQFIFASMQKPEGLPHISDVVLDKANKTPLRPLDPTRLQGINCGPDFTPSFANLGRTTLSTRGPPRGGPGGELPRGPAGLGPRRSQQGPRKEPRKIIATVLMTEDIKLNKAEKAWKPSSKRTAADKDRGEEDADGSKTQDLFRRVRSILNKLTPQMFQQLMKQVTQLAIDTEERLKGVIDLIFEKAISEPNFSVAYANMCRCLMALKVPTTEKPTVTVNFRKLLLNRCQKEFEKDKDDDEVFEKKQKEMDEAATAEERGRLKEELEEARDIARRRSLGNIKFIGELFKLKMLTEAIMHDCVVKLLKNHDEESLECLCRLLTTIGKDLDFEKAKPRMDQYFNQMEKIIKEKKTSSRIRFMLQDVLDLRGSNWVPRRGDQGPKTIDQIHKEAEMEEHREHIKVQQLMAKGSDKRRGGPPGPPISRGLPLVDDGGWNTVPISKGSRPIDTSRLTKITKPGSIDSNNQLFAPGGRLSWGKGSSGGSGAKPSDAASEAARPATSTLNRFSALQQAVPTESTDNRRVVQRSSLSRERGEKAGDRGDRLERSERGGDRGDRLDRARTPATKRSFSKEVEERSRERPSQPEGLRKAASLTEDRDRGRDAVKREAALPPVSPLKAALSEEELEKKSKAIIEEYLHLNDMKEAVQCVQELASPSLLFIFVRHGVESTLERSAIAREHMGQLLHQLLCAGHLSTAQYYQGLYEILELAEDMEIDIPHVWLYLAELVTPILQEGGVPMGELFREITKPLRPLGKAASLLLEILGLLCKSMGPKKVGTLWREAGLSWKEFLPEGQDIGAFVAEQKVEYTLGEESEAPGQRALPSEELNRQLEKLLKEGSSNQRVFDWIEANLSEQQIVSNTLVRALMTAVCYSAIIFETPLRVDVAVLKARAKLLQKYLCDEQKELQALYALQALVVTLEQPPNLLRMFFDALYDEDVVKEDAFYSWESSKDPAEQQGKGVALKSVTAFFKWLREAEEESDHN
# PERK inh = inhibitors of human PERK kinase | Q9NZJ5 | CHO PERK-DD fusion, SEAP luminescence translation reporter | inhibition, % at 5.6 µM | actives 0.17% (n = 220,000) | AID 1416;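 active means inhibition above the mean inhibition of all tested compounds plus 3 SD, set separately per screening campaign, cut at about 2.9% in these data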;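 further: PERK kinase domain activated by AP20187 dimerizer at 100 nM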
# eIF4H FP inh = inhibitors of RNA binding by human eIF4H; Q15056; eIF4H fluorescence polarization binding assay; inhibition, % at 35 µM; actives 0.94% (n = 290,000); AID 2012;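 further: calls also rest on retests at 20 µM and on dose response follow-up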
# PfM18AAP inh-2 = confirmation of Plasmodium falciparum M18 aspartyl aminopeptidase inhibitors; shares compounds with PfM18AAP inh-1; recombinant PfM18AAP, H-Glu-NHMec fluorogenic cleavage; inhibition, % at 7.35 µM; actives 28% (n = 2,400);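 active means mean inhibition over replicate wells above the hit cutoff set for the earlier primary screen, cut at about 29% in these data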
# CTSL1 counter = counter-screen for PFM18AAP inhibitors: confirmation of human cathepsin L inhibitors | shares compounds with PfM18AAP inh-1 | purified cathepsin L1, Z-Leu-Arg-MCA fluorescence | inhibition, % at 5.96 µM | 2,400 tested, under 10 active | AID 2178;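 active means average inhibition across replicates above the hit cutoff set in the earlier primary screen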
# Numbers stand for hits; n = inactive; u = inconclusive; x = no result shown. Unless noted, how the calls were made is not given here.
SMILES,PfM18AAP inh-1,PABP polyA inh,PABP1 MLLE inh,eIF4E-4G inh,PERK inh,eIF4H FP inh,PfM18AAP inh-2,CTSL1 counter
N#Cc1c(NC(=S)NC(=O)c2ccccc2)sc2c1CCC2,n,n,n,n,n,n,x,x
COCCN(CC(=O)Nc1ccccc1C(F)(F)F)C(=O)/C=C/c1cc(Cl)c2c(c1)OCCO2,x,x,n,x,x,x,x,x
CCCC12CN3CCN(CC(C3)/C1=N\NC(=O)c1ccc(C(C)(C)C)cc1)C2,n,n,n,n,n,n,x,x
NNc1ccc2c(C(F)(F)F)cc(C(F)(F)F)nc2n1,45,n,n,n,n,n,n,n
Cc1ccc(C)c(NC(=O)Nn2cnnc2)c1,59.7,n,n,x,x,n,40.7,n
Oc1ccc(C(=S)N2CCN(c3cccc(Cl)c3)CC2)cc1,n,n,n,n,n,n,x,x
COc1cc(CN2CCCC(N3CCN(c4ccc(F)cc4)CC3)C2)ccc1F (centres undefined),n,n,n,x,x,n,x,x
Cc1ccccc1NC(=O)CC1C(=O)Nc2ccccc2N1CC(=O)N(C)C1CCS(=O)(=O)C1 (centres undefined),x,x,n,x,x,x,x,x
COc1ccccc1Cc1nnc(NC(=O)C2CCN(C(=O)c3ccco3)CC2)s1,41.7,n,n,x,x,n,n,n
CC(=O)Oc1cc(O)c2c(c1)OC(c1ccc(OC(C)=O)c(OC(C)=O)c1)C(OC(C)=O)C2=O (centres undefined),54,n,n,x,x,n,31,n
COc1cc(-c2cnc3c(NC=O)cc(-c4ccsc4)cn23)cc(OC)c1OC,x,x,n,x,x,x,x,x
N#C/C(=C\c1coc2ccc(O)cc2c1=O)C(=O)Nc1nc2ccccc2s1,50.8,u,n,n,n,u,n,n
NS(=O)(=O)c1ccc(NC(=O)C(Sc2ccccc2)c2ccccc2)cc1 (centres undefined),n,n,n,n,n,n,x,x
NNc1nc2ccccc2c(=O)n1Cc1ccccc1,54,n,n,x,x,n,39,n
O=c1cc(-c2ccc(O)cc2)oc2cc(O)c(C3OC(CO)C(O)C(O)C3O)c(O)c12 (centres undefined),44,21,n,n,n,67,n,n
COc1ccc(Cl)cc1NC(=O)Nn1cnnc1,81.1,n,n,n,n,n,73.5,n
O=C(COC(=O)CCSc1ccccc1Cl)NCc1ccco1,n,n,n,n,n,n,x,x
N=c1c(C(=O)NCc2ccco2)cc2c(=O)n3ccccc3nc2n1C1CCCC1,36.0,52.7,n,x,x,77.7,n,n
Cc1ccc(C(=O)Nn2cnnc2)cc1[N+](=O)[O-],43,x,n,x,n,x,39,n
CCCc1c(C(=O)N/N=C/c2ccc3c(c2)OCO3)nnn1-c1nonc1N,x,x,n,x,x,x,x,x
COC(=O)CN(n1cnnc1)S(=O)(=O)c1ccccc1,78,n,n,n,n,n,85,n
Cn1c(N/N=C/c2c[nH]c3ccccc23)nc2ccccc21,54,n,n,n,n,n,n,n
CC(C)(C)c1csc(N/N=C/c2ccc(O)cc2)n1,n,n,n,x,x,n,x,x
CCCNC(=O)C1(C)CCCN(Cc2ccc(-c3ccccn3)cc2)C1 (centres undefined),x,x,n,x,x,x,x,x
O=C(NC1(O)C(=O)c2ccccc2C1=O)c1ccccc1,n,n,n,n,n,n,x,x
SMILES,PfM18AAP inh-1,PABP polyA inh,PABP1 MLLE inh,eIF4E-4G inh,PERK inh,eIF4H FP inh,PfM18AAP inh-2,CTSL1 counter
Cc1ccc(Cl)cc1NC(=O)Nn1cnnc1,76.3,n,n,x,x,n,60.9,n
CCc1cccc(NC(=O)COC(=O)CSc2ccc(C)cc2)c1,x,x,n,x,x,x,x,x
COC(=O)C1=C(O)/C(=C\c2ccc(O)c(OC)c2)N=C1C,55,83,n,n,n,56,n,n
O=C(COC(=O)c1ccccn1)c1ccc(Br)cc1,n,n,n,n,n,n,x,x
CCSc1nnc(-c2ccccc2NC(=O)CC)c(=O)[nH]1,n,n,n,n,n,n,x,x
Cc1ccc(NC(=O)/C(=C\c2ccc([N+](=O)[O-])cc2)NC(=O)c2ccccc2)cc1,n,n,n,n,n,n,x,x
COc1ccc(/C=N/Nc2ccc([N+](=O)[O-])cc2)cc1O,48,n,n,x,x,n,n,n
COc1ccc(C(=O)NNC(=O)Cc2nc3nc(C)cc(C)n3n2)cc1,n,x,n,x,x,x,x,x
COc1ccc(C(=O)Nc2ccccc2C(=O)Nc2ccccc2C(=O)O)cc1,n,n,n,x,x,n,x,x
CN(C)/C=C1\NC(=S)N(c2ccccc2)C1=O,73,n,n,n,n,n,51,n
CC[n+]1ccc(C)c2cc(SC(F)(F)F)ccc21,n,n,n,n,n,n,x,x
Cc1csc(/C(=N/OC(=O)c2ccco2)C(N)=O)n1,50.9,n,n,n,n,n,n,n
CN(C(=O)CN1C(=O)NC2(CCc3ccccc32)C1=O)C1CCCCC1 (centres undefined),x,x,n,x,x,x,x,x
COC(=O)c1cc(C(=O)Nn2cnnc2)cc([N+](=O)[O-])c1,63,n,n,x,x,n,73,n
Cc1ccc(/C=c2/sc3n(c2=O)CCCN=3)o1,n,n,n,n,n,n,x,x
CCN(CC)c1ccc2nc3c4ccccc4c(=O)cc-3oc2c1,38,n,x,x,x,n,n,n
O=C(c1coc(=O)c2ccccc12)N1CCN(Cc2ccccc2)CC1,n,n,n,n,n,n,x,x
Cc1ccccc1/C=N/N=C1/NC(=O)CCS1,65,n,n,n,n,n,n,n
COc1cc(/C=N/Nc2ccc([N+](=O)[O-])cn2)cc(OC)c1O,38,n,n,x,x,n,n,n
NCCc1ccc(O)c(O)c1,73,n,n,n,n,n,66,n
CC(NC(=O)c1ccccc1Br)c1nnc(SCC(=O)NC2=NCCS2)n1C (centres undefined),n,n,n,x,x,n,x,x
O=C(NNc1ccccc1[N+](=O)[O-])Nc1ccc(F)cc1F,40,n,n,x,x,n,n,n
Fc1ccccc1/C=N/n1c(COc2ccccc2)n[nH]c1=S,n,n,n,x,x,n,x,x
CC1CCN(C(=O)CN2C(=O)NC(C)(c3ccc4ccccc4c3)C2=O)CC1 (centres undefined),x,x,n,x,x,x,x,x
CN(C)C(=O)CN1C(=O)NC2(CCCc3ccccc32)C1=O (centres undefined),n,n,n,x,x,n,x,x
O=c1c2ccccc2cnn1Cc1n[nH]c(=S)n1-c1ccccc1,34.8,n,n,n,n,n,n,n
O=C1CSC(c2cn(-c3ccccc3)nc2-c2cccs2)N1CC1CCCO1 (centres undefined),n,n,n,n,n,n,x,x
Cc1ccc(C(=O)NC(Cc2ccccc2C(F)(F)F)C(=O)O)cc1 (centres undefined),x,x,n,x,x,x,x,x
C[C@H]1COc2c(N3CCN(C)CC3)c(F)cc3c(=O)c(C(=O)O)cn1c23,n,n,n,n,n,n,x,x
N#Cc1c(-c2cccnc2)c2c([nH]c1=S)CCCC2,33,n,n,n,n,n,51,n

# Screening data as filed in PubChem BioAssay.
